# Experimental data from the supplement of paper PMC8728848.
# Only a selection was taken, and the strongest signals are over-represented in it overall.
# Tests used:
# Assay in all cases: glycan array binding signal (z-score within array); higher = stronger binding
# Details in all cases: glycan notation: IUPAC condensed, linker removed
# [1] = target: Fuc(a1-2)Gal(b1-4)GlcNAc6S
# How it was run: (§1)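 Arrays were curated from the Consortium for Functional Glycomics database, 3228 in total, and kept only where the protein sequence was available. Binding is expressed as a within-array Z-score. This score was averaged across arrays of the same protein sequence at different concentrations or buffers and across linkers, and negative values can be read as non-binding.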
# [2] = target: Fuc(a1-2)Gal(b1-4)[Fuc(a1-3)]GlcNAc
# How it was run: as §1
# [3] = target: Fuc(a1-2)Gal6S(b1-4)GlcNAc
# How it was run: as §1
# [4] = target: Fuc(a1-2)[Gal(a1-3)]Gal(b1-3)GlcNAc
# How it was run: as §1
# [5] = target: Fuc(a1-2)[GalNAc(a1-3)]Gal
# How it was run: as §1
# [6] = target: Gal(a1-3)Gal(b1-4)[Fuc(a1-3)]GlcNAc
# How it was run: as §1
# Gal(b1-2)Gal = target: Gal(b1-2)Gal
# How it was run: as §1
# [7] = target: Gal(b1-3)GalNAc(b1-3)Gal(a1-4)Gal(b1-4)Glc
# How it was run: as §1
# [8] = target: Gal(b1-3)[Fuc(a1-4)]GlcNAc(b1-3)Gal(b1-3)[Fuc(a1-4)]GlcNAc
# How it was run: as §1
# [9] = target: Gal(b1-4)GalNAc(b1-3)[Fuc(a1-2)]Gal(b1-4)GlcNAc
# How it was run: as §1
# [10] = target: Gal(b1-4)GlcNAc(a1-6)Gal(b1-4)GlcNAc
# How it was run: as §1
# [11] = target: Gal(b1-4)GlcNAc(b1-3)[Gal(b1-4)GlcNAc(b1-6)]Gal(b1-4)GlcNAc
# How it was run: as §1
# [12] = target: Gal(b1-4)GlcNAc(b1-3)[GlcNAc(b1-6)]Gal(b1-4)GlcNAc
# How it was run: as §1
# [13] = target: Gal(b1-4)GlcNAc(b1-6)[Gal(b1-3)]GalNAc
# How it was run: as §1
# GalNAc(b1-3)Gal = target: GalNAc(b1-3)Gal
# How it was run: as §1
# [14] = target: GalNAc(b1-3)Gal(a1-4)Gal(b1-4)GlcNAc
# How it was run: as §1
# GlcA(b1-6)Gal = target: GlcA(b1-6)Gal
# How it was run: as §1
# GlcNAc(b1-3)Gal(b1-4)Glc = target: GlcNAc(b1-3)Gal(b1-4)Glc
# How it was run: as §1
# [15] = target: GlcNAc(b1-4)GlcNAc(b1-4)GlcNAc(b1-4)GlcNAc(b1-4)GlcNAc
# How it was run: as §1
# [16] = target: GlcNAc(b1-6)Gal(b1-4)GlcNAc
# How it was run: as §1
# [17] = target: Man(a1-2)Man(a1-3)[Man(a1-2)Man(a1-6)]Man(a1-6)[Man(a1-2)Man(a1-2)Man(a1-3)]Man
# How it was run: as §1
# [18] = target: Neu5Ac(a2-3)Gal(b1-3)[Fuc(a1-4)]GlcNAc(b1-3)Gal(b1-4)[Fuc(a1-3)]GlcNAc
# How it was run: as §1
# [19] = target: Neu5Ac(a2-3)Gal(b1-4)GlcNAc(b1-2)Man(a1-3)[Neu5Ac(a2-6)Gal(b1-4)GlcNAc(b1-2)Man(a1-6)]Man(b1-4)GlcNAc(b1-4)GlcNAc
# How it was run: as §1
# [20] = target: Neu5Ac(a2-3)GalNAc(b1-4)GlcNAc
# How it was run: as §1
# Neu5Ac(a2-6)Gal = target: Neu5Ac(a2-6)Gal
# How it was run: as §1
# [21] = target: Neu5Ac(a2-6)Gal(b1-4)GlcNAc6S
# How it was run: as §1
# [22] = target: Neu5Ac(a2-8)Neu5Ac(a2-8)Neu5Ac(a2-3)Gal(b1-4)Glc
# How it was run: as §1
# [23] = target: Neu5Ac9Ac(a2-6)Gal(b1-4)GlcNAc
# How it was run: as §1
# [24] = target: Neu5Gc(a2-3)Gal(b1-4)GlcNAc
# How it was run: as §1
binder,measurement,setting,value
GH95CBM (Clostridium perfringens) (protein) EKVAVETSVYLSELEWKSASTGYGEIQKDASCDGNTITLKGENGEKVSYDKGIGTHAHSEIVYSLEGLDYYDYFETFVGVDQEMAGTVASISFEVYLDNEKVFDSGLMTGDTTQKHVKVPIAGKNTLKLVVKDGGDSIGSDHGSFGDAKLT,glycan array binding signal (z-score),[1],-0.334
same,glycan array binding signal (z-score),[2],-0.325
same,glycan array binding signal (z-score),[3],-0.296
same,glycan array binding signal (z-score),[4],-0.321
same,glycan array binding signal (z-score),[5],-0.291
same,glycan array binding signal (z-score),[6],4.88
same,glycan array binding signal (z-score),Gal(b1-2)Gal,2.38
same,glycan array binding signal (z-score),[7],4.91
same,glycan array binding signal (z-score),[8],-0.312
same,glycan array binding signal (z-score),[9],4.18
same,glycan array binding signal (z-score),[10],-0.283
same,glycan array binding signal (z-score),[11],-0.311
same,glycan array binding signal (z-score),[12],-0.326
same,glycan array binding signal (z-score),[13],3.34
same,glycan array binding signal (z-score),GalNAc(b1-3)Gal,3.84
same,glycan array binding signal (z-score),[14],6.95
same,glycan array binding signal (z-score),GlcA(b1-6)Gal,-0.227
same,glycan array binding signal (z-score),GlcNAc(b1-3)Gal(b1-4)Glc,-0.347
same,glycan array binding signal (z-score),[15],-0.133
same,glycan array binding signal (z-score),[16],-0.319
same,glycan array binding signal (z-score),[17],1.43
same,glycan array binding signal (z-score),[18],-0.265
same,glycan array binding signal (z-score),[19],-0.357
same,glycan array binding signal (z-score),[20],-0.362
same,glycan array binding signal (z-score),Neu5Ac(a2-6)Gal,-0.355
same,glycan array binding signal (z-score),[21],-0.298
same,glycan array binding signal (z-score),[22],-0.343
same,glycan array binding signal (z-score),[23],-0.367
same,glycan array binding signal (z-score),[24],-0.34
